Results on 38 molecules are retold here after the supplement of paper PMC6805474.

Values without a mark were called inactive.

The subject of one test is Schistosoma mansoni schistosomula (Liberian). Kind of test: drug effect (1 - score/DMSO control score) (fraction); higher = more antischistosomal effect, active = 0.5 or more; extreme values may be limits of the assay. The note with it: 48 h; 10 µM. In outline: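 Schistosomula of the Liberian strain of Schistosoma mansoni were mechanically transformed from cercariae, pre-incubated for at least 12 h, and placed at 50 per well in flat-bottom 96-well plates with Medium 199 containing 5% FCS. Compounds were tested in duplicate at 10 µM at 37 °C and 5% CO2, alongside wells holding 0.1% DMSO. Parasites were scored visually at 10× after 24, 48 and 72 h on a quarter-point scale running from 3 (normal) to 0 (dead). Drug effect came from the mean test-well score relative to the mean DMSO-well score, with negative values set to zero and plates accepted only when the DMSO wells averaged at least 2.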
`c1cncc(NCc2ccc(-c3cc4ccncc4cc3OC3CCNCC3)s2)c1`: the drug effect is 0.45. In the case of `CC(=O)NC[C@H]1CN(c2ccc(N3CCSCC3)c(F)c2)C(=O)O1`, the drug effect is 0.2.

Regarding `COc1ccc(-c2nc(-c3cccc(NC(=O)Cc4ccc(F)cc4)c3)no2)cc1OC`, the drug effect was 0.2. Turning to `CNC(=O)CNc1nc(-c2ccccn2)nc2scc(-c3ccccc3)c12`, the drug effect was 0.111. Turning to `COc1cc(Br)cc2cc(C(=O)Nc3cccc(C(F)(F)F)c3)c(=O)oc12`, the drug effect was 0.0556. In the case of `O=C(CCC1CCCCC1)Nc1cccc(-c2nnc(-c3ccco3)o2)c1`, the drug effect was 0.2. Turning to `O=C(NC1CCCCC1)N1CCN(Cc2ccc3c(c2)OCO3)CC1`, the drug effect was 0.2. Consider `NCC(=O)N1CCn2c(nc(-c3ccccc3)c2Nc2ccc3c(c2)OCO3)C1`, for which the drug effect was 0.444.

Turning to `COc1ccc(Nc2ccccc2NC(=O)c2ccc(O)nc2)cc1`, the drug effect was 0.45.

With `O=C(Nc1cccc(Cl)c1)c1cnc(N2CCN(c3ccncc3)CC2)c(Cl)c1`, the drug effect is 0.946 (active). On to `COc1cccc(-c2nc3c(N4CCCC4)cccc3n2CC2CCCN2)n1` (stereo not given), for which the drug effect is 0.778 (active). With `CN(C(=O)c1cc2c(-c3cncnc3)cccc2[nH]1)c1ccccc1`, the drug effect was 0.278.

Consider `CN1CCN(c2nccc3nc(-c4ccc(F)c(F)c4)[nH]c23)CC1`, for which the drug effect was 0.1.

Take `CNc1cc(C)nc(C2CN(C(=O)c3n[nH]c4ccccc34)CCO2)c1` (stereo not given): the drug effect is 0.167. On to `CN(C)c1cc(NC(=O)Nc2ccccc2)c2ccccc2n1`, for which the drug effect is 0.35.

In the case of `COc1cc(NC(=O)Cc2nn(C)c(=O)c3ccccc23)ccc1Cl`, the drug effect was 0.111. With `O=C(NCCc1ccccc1)c1cc(-c2cccnc2)cnc1NCC1CC1`, the drug effect was 0.514 (active). Still for that read-out and setting: in the case of `CN1CCN(CCCOc2ncc(Nc3ncc(-c4ccc(C(F)(F)F)c(F)c4)nc3C(N)=O)cn2)CC1` it was 1 (active). Consider `Cc1cc(Cl)c(S(=O)(=O)N2CCCC2)cc1OCC(=O)NC1CCCCC1`, for which the drug effect was 0.189. The same measure, in the same setting: in the case of `CCCn1c(NC(=O)c2ccc3ccccc3n2)nc2ccccc21` it was 0.278; in that of `Cc1nn(C(=O)Nc2cccc(C(F)(F)F)c2)c(C)c1Sc1ncccn1`, 0.167.

`CCOc1ccccc1NC(C)C(=O)Nc1cc(C(F)(F)F)ccc1N1CCOCC1` (stereo not given): the drug effect was 0.167.

Staying with this test, now noted: 72 h; 10 µM.
As to `O=C(Nc1cnc2ccccc2c1)c1cccc(-n2cnnn2)c1`, the drug effect was 0.0303. For the molecule `Cc1cc(C)n(-c2ccc(NC(=O)C3CCN(Cc4cnc(C)s4)CC3)cc2)n1`, the drug effect is 0.152. As to `Cc1cc(O)nc(-n2nc(C)cc2C)n1`, the drug effect is 0.576 (active).

Take `O=C(C1CCN(c2nnnn2-c2ccccc2)CC1)N1CCc2ccccc2C1`: the drug effect is 0.25. For the molecule `FC(F)(F)c1cnc(Sc2nnc(-c3ccncc3)o2)c(Cl)c1`, the drug effect was 0.938 (active). Same read-out and setting: in the case of `COc1cccc(-c2cc3c(Nc4cccnc4)nccc3[nH]2)c1` it was 0.152; in that of `CCN(CC)CCCCCCNc1cc(OC)cc2c(C)ccnc12`, 0.167; in that of `Cc1ncc(-c2ccnc(Nc3ccc(S(C)(=O)=O)cc3)n2)n1C(C)C`, 0.167. With `N=C(N)Nc1ccc(-c2ccc(-c3ccc(N=C(N)N)c(Cl)c3)o2)cc1Cl`, the drug effect is 0.0625.

`O=C(Nc1ccccc1)c1ccc(-c2cc3ccncc3cc2OC2CCNCC2)s1`: the drug effect is 0.455. Take `CC1CCCCN1C(=O)NCCc1coc(-c2ccc(F)cc2)n1` (stereo not given): the drug effect was 0.236.

Take `Cc1ccc(Oc2ccc(NC(=O)CNc3ccccc3N3CCCC3=O)cc2)cc1`: the drug effect is 0.556 (active). Turning to `Nc1ncnc2[nH]nc(Cc3cccc4ccccc34)c12`, the drug effect is 0.562 (active). Same read-out and setting: in the case of `CCCCN(CCCC)c1c(C#N)cc(S(=O)(=O)Nc2ccccc2)cc1C#N` it was 0.273. As to `NS(=O)(=O)c1cncc(-c2ccc3nccc(-c4cn[nH]c4)c3n2)c1`, the drug effect is 0.312.

On to `Cc1nn2c(O)c3c(nc2c1-c1ccc(F)cc1)CCCC3`, for which the drug effect was 0.509 (active).

With `c1cncc(NCc2ccc(-c3cc4ccncc4cc3OC3CCNCC3)s2)c1`, the drug effect was 0.556 (active). Turning to `CC(=O)NC[C@H]1CN(c2ccc(N3CCSCC3)c(F)c2)C(=O)O1`, the drug effect is 0.236. Take `COc1ccc(-c2nc(-c3cccc(NC(=O)Cc4ccc(F)cc4)c3)no2)cc1OC`: the drug effect is 0.182. `CNC(=O)CNc1nc(-c2ccccn2)nc2scc(-c3ccccc3)c12`: the drug effect is 0.125. The same measure, in the same setting: in the case of `COc1cc(Br)cc2cc(C(=O)Nc3cccc(C(F)(F)F)c3)c(=O)oc12` it was 0.0556; in that of `O=C(CCC1CCCCC1)Nc1cccc(-c2nnc(-c3ccco3)o2)c1`, 0.167; in that of `O=C(NC1CCCCC1)N1CCN(Cc2ccc3c(c2)OCO3)CC1`, 0.127.

`NCC(=O)N1CCn2c(nc(-c3ccccc3)c2Nc2ccc3c(c2)OCO3)C1`: the drug effect is 0.688 (active). `COc1ccc(Nc2ccccc2NC(=O)c2ccc(O)nc2)cc1`: the drug effect is 0.4. In the case of `O=C(Nc1cccc(Cl)c1)c1cnc(N2CCN(c3ccncc3)CC2)c(Cl)c1`, the drug effect is 1 (active).

On to `COc1cccc(-c2nc3c(N4CCCC4)cccc3n2CC2CCCN2)n1` (stereo not given), for which the drug effect was 0.75 (active). Take `CN(C(=O)c1cc2c(-c3cncnc3)cccc2[nH]1)c1ccccc1`: the drug effect was 0.375. Regarding `CN1CCN(c2nccc3nc(-c4ccc(F)c(F)c4)[nH]c23)CC1`, the drug effect was 0.167.

On to `CNc1cc(C)nc(C2CN(C(=O)c3n[nH]c4ccccc34)CCO2)c1` (stereo not given), for which the drug effect was 0.125. Same read-out and setting: in the case of `CN(C)c1cc(NC(=O)Nc2ccccc2)c2ccccc2n1` it was 0.455; in that of `COc1cc(NC(=O)Cc2nn(C)c(=O)c3ccccc23)ccc1Cl`, 0.0625. As to `O=C(NCCc1ccccc1)c1cc(-c2cccnc2)cnc1NCC1CC1`, the drug effect was 0.576 (active). Regarding `CN1CCN(CCCOc2ncc(Nc3ncc(-c4ccc(C(F)(F)F)c(F)c4)nc3C(N)=O)cn2)CC1`, the drug effect is 1 (active). Consider `Cc1cc(Cl)c(S(=O)(=O)N2CCCC2)cc1OCC(=O)NC1CCCCC1`, for which the drug effect is 0.212. As for `CCCn1c(NC(=O)c2ccc3ccccc3n2)nc2ccccc21`, the drug effect is 0.312. Same read-out and setting: in the case of `Cc1nn(C(=O)Nc2cccc(C(F)(F)F)c2)c(C)c1Sc1ncccn1` it was 0.312. On to `CCOc1ccccc1NC(C)C(=O)Nc1cc(C(F)(F)F)ccc1N1CCOCC1` (stereo not given), for which the drug effect was 0.312.
